Compounds with a hit are over-represented: about 8% of the library has one in this group of screens.
TSHR antagonist = blocks TSH signaling through the human TSH receptor | TSHR-expressing cells, TSH-stimulated cAMP HTRF, 2 h; active compounds read low | activity change, negative = inhibition, % at 11.5 µM | AID 504810 | hit rate 0.2% among 330,000 | P16473;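 active = activity change below a set negative limit, meaning inhibition stronger than a set level, cut at about -70% in these data; inconclusive = activity change between two set negative limits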
Target sequence (P16473 whole entry, looked up): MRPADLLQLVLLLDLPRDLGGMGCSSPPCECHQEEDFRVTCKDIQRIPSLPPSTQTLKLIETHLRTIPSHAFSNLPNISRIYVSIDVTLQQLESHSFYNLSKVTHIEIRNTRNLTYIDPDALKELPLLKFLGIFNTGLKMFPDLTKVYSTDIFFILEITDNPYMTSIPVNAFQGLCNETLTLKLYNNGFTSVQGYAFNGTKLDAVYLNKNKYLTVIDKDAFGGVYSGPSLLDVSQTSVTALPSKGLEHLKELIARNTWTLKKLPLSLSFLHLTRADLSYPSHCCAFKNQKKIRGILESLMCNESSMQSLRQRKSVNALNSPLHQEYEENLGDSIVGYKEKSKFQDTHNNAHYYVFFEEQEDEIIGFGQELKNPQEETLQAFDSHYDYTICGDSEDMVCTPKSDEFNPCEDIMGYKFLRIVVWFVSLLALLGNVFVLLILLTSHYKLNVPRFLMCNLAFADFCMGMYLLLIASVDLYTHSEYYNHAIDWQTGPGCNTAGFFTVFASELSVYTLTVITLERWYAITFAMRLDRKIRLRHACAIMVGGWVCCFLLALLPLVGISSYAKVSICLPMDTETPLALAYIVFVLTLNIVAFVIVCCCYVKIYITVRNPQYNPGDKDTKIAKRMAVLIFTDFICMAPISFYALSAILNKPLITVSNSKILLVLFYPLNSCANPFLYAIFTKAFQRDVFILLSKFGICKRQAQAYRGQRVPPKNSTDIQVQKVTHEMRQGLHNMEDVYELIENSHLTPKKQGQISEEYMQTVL
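Antagonism was scored as loss of TSH-driven cAMP in TSHR cells, stimulated with 4nM TSH (EC80) for 2 hours at 37 deg C and detected by homogeneous HTRF competition immunoassay.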
Gal4-VP16 FLuc = Gal4-VP16 reporter inhibition counter-screen; Drosophila S2 Gal4-VP16 UAS-luciferase, luminescence, 20 h; Potency, µM (highest dose often 53.6 µM), hits mostly inhibitors; hit rate 3.5% among 310,000; AID 2546;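 also: Gal4-VP16 expression switched on by copper sulfate through the metallothionein promoter; nearly all actives have a fitted effect of over 50% in size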
Coupling enz = inhibits coupling enzyme system, counter-screen for aldolase hits. coupling enzyme system counterscreen, AmpLite Red fluorescence. activity change, negative = inhibition, % at 58.2 µM, hits read low. hit rate 0.67% among 290,000; in the data active = activity change below about -30%
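Counterscreen of the coupled detection system alone, without aldolase: glyceraldehyde-3-phosphate coupling enzymes plus AmpLite Red readout. Compounds at 57.5 uM final, 10 min RT preincubation, 20 min RT reaction, fluorescence 525/598 nm.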
ELG1 DNA repair = inhibitors of ELG1-dependent DNA repair in HEK293T cells; HEK293T ELG1-luciferase reporter, luminescence, 16 h; DNA damage induced by 5-fluorouridine; Potency, µM (series often up to 46.1 µM), most hits filed as inhibitors; hit rate 2.3% among 330,000; AID 504467; also: nearly all actives have a fitted effect of over 55% in size
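In this reporter screen, reduction of luminescence relative to DMSO vehicle indicated activity. Compounds and 5-fluorouridine were added together to 2,000 cells per well, incubated for 16 hr at 37 °C, then developed with ONE-Glo.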
RORg inh = inhibitors of mouse ROR gamma transcriptional activity; P51450; Drosophila S2 Gal4-RORgamma UAS-luciferase reporter, 20 h; Potency, µM (series often up to 53.6 µM), most hits filed as inhibitors; hit rate 5.4% among 310,000; also: nearly all actives have a fitted effect of over 60% in size
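A Gal4/UAS one-hybrid system in insect cells: metallothionein-promoter Gal4–ROR gamma fusion plus Photinus luciferase reporter. Copper sulfate 700 uM final, 20 hr ambient incubation, luminescent detection after 10 min with reagent.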
Numbers stand for hits; i = inactive; ? = inconclusive; nt = not tested or not shown; [ ] = remark or other dose. Unless noted, calls follow the shape of the dose curve; as a rule, active = well fitted curve in the direction sought with a large enough effect; inconclusive = small, poorly fitted or top-dose-only effect, or another doubt; inactive = no such curve, though single readings can be large; an effect the other way counts as inactive or inconclusive.

SMILES	TSHR antagonist	Gal4-VP16 FLuc	Coupling enz	ELG1 DNA repair	RORg inh
COC(=O)C/C=C1\c2ccccc2[C@H](OC)[C@H]1C	nt	i[10 µM]	i	nt	i[10 µM]
CCOc1ccccc1OCCCC(=O)Nc1nc2ccccc2[nH]1	i	i	i	?	?
O=C(NCc1cccc(F)c1F)C1CCC(=O)N(C2CCCCCC2)C1 (stereo not given)	i	i	nt	i	i
Cc1ccc2oc(C(=O)Nc3ccc(S(=O)(=O)Nc4ncccn4)cc3)c(C)c2c1	i	i	i	i	i
COc1cccc(C=Nc2cc(C)cc(C)c2)c1O	i	i	i	i	i
COc1ccc2c(CC(=O)NC(Cc3ccc(Cl)cc3)C(=O)O)cc(=O)oc2c1C (stereo not given)	i	i	i	i	i
CCOC(=O)c1c(-c2ccccc2)oc2ccc(OCC(O)CNCCN(C)C)cc12 (stereo not given)	i	?	i	?	?
CC(=O)Oc1ccc(N(C(C)=O)S(=O)(=O)c2ccc3ccccc3c2)cc1	i	i	i	21µM	?
CCOCCn1c(=NC(=O)c2ccc(S(=O)(=O)N3CCOCC3)cc2)sc2cc(S(N)(=O)=O)ccc21	i	?	i	18.3µM	i
C[C@H](NC(=O)c1nc[nH]c1C(=O)NCC(=O)OCc1ccccc1)c1ccccc1	i	?	i	i	14.1µM
COCCNc1ncnc2ccc(-c3c(C)noc3C)cc12	nt	i	i	nt	i
COc1ccc(S(=O)(=O)Nc2ccc(Cc3ccncc3)cc2)cc1C	i	22µM	nt	?	i
c1ccc2c(c1)OCC(CNc1ncnc3sccc13)O2 (stereo not given)	i	0.5µM	i	?	?
Cc1cc(-c2ccccc2)nc(N(C)N)c1S(C)(=O)=O	i	i	i	i	i
CCc1ccccc1N(CC)C(=O)C1CCN(c2ncnc3c2nc2n3CCCCC2)CC1	i	i	i	15µM	i
COc1ccc([N+](=O)[O-])cc1NCC(=O)Nc1cccc(S(=O)(=O)N2CCCC2)c1	i	nt	nt	?	nt
Cc1ccc(CNC(=O)[C@H](C)[C@@H]2C[C@@]2(C)[C@@H](NC(=O)OCc2ccccc2)c2ccccc2)o1	nt	i	i	nt	?
S=C(NCCc1ccc(Cl)cc1)NC1CCCC1	i	6.3µM	i	i	2µM
O=C(CCl)N(c1ccccc1)C1CCS(=O)(=O)C1 (stereo not given)	i	?	i	?	17.8µM
CC(C)(C)c1ccc(Cn2nnc3c(=O)[nH]c(C4CCN(C(=O)c5ccco5)CC4)nc32)cc1	i	i	i	10µM	i
O=C(C1CC1)N1CCc2cc(S(=O)(=O)NCc3ccccc3)ccc21	i	i	nt	i	?
COc1ccc(C2c3ccc(O)cc3Oc3ncn4nc(-c5ccccn5)nc4c32)cc1OC (stereo not given)	i	i	i	21µM	i
O=C(O)[C@@H]1CCCN1S(=O)(=O)c1cccc2cccnc12	i	nt	nt	i	nt
O=C(COc1ccccc1Cl)c1ccc2c(c1)CCCC2	i	?	i	?	14.1µM
CNC(=O)NC(=S)NC(=O)c1ccccc1Cl	i	i	i	i	?
SMILES	TSHR antagonist	Gal4-VP16 FLuc	Coupling enz	ELG1 DNA repair	RORg inh
COC(=O)c1ccc(/C=N/Nc2nc(-c3ccccc3)cs2)cc1	i	i	i	i	i
Cc1cccc(N2CCN(CCCNC(=O)C3CCCN(c4ncnc5c4nc4n5CCCCC4)C3)CC2C)c1 (stereo not given)	i	i	i	12µM	i
CC(C)OCCCNC(=O)c1ccc2c(=O)n(Cc3ccc4c(c3)OCO4)c(=S)[nH]c2c1	i	i	i	?	i
C=CCNc1nnc(SC2CC(=O)N(c3ccc(OCCC)cc3)C2=O)s1 (stereo not given)	i	17.8µM	i	i	?
O=C(Nc1cccc(S(=O)(=O)NCc2ccco2)c1)c1cc(-c2ccccc2)nc2ccccc12	i	i	i	21µM	i[10 µM]
CSc1ccc(/C=C(/NC(=O)c2ccc(C)cc2)C(=O)Nc2cccc(C)c2)cc1	i	i	i	i	i[10 µM]
C[C@H]1O[C@@H](n2cc(F)c(=O)[nH]c2=O)[C@H](O)[C@H]1O	i	nt	nt	nt	nt
Cc1ccc(S(=O)(=O)N(CC(=O)N=Nc2c(O)[nH]c3ccccc23)c2cccc(C)c2)cc1	i	i	i	21µM	i
COC(=O)c1ccccc1NC(=S)NC(NC(=O)c1ccco1)C(Cl)(Cl)Cl (stereo not given)	i	i	i	i	7.94µM
COc1ccc(C)cc1NC(=O)CNC(c1ccccc1)c1ccccc1	i	i	i	i	i
O=C(CCN1CCCCC1)c1ccc2c(c1)OCCO2	i	7.94µM	i	i	11.2µM
Cc1ccc(S(=O)(=O)N2CCN(C(=O)CSc3ncn[nH]3)CC2)c(C)c1	i	nt	nt	i	nt
CCOC(=O)N1CCC(=NNC(=O)c2ccc(O)cc2)CC1	i	?	i	i	8.9µM
CCN(CC(=O)NCc1ccc(F)cc1)Cc1cc(=O)n2ccsc2n1	i	i	i	i	i
O=C1CC(C2CCCO2)C(=O)N1c1ccc(Cl)c(Cl)c1 (stereo not given)	i	11µM	i	?	?
O=C(N/N=C(\Cc1ncc[nH]1)c1ccccc1)c1cccnc1	i	i	i	9.2µM	i
O=c1c(O)c(-c2ccc(O[C@@H]3O[C@H](CO)[C@@H](O)[C@H](O)[C@H]3O)c(O)c2)oc2cc(O)cc(O)c12	nt	i	i	nt	i
COc1ccc(N2C=C3C(=O)C(C)(OC(=O)C4CCCC4)C(=O)C=C3C=C2c2ccsc2)cc1 (stereo not given)	nt	nt	i	nt	nt
O=C(CCCn1c(=S)[nH]c2ccc(Br)cc2c1=O)N1CCN(c2ccccn2)CC1	i	?	i	18µM	7.1µM
Cc1cc(C)c2c(n1)SCC(=O)N2CC(=O)Nc1c(C)cccc1C	i	i	i	i	i
Cc1ccc(NC(=O)C2C3CCC(O3)C2C(=O)O)cc1C (stereo not given)	i	i	i	i	i
O=C(O)CSc1cc(NS(=O)(=O)c2cccc([N+](=O)[O-])c2)c2ccccc2c1O	i	?	-40.4	23.1µM	?
CC(=O)N[C@@H](c1ccccc1)[C@]1(C)C[C@H]1[C@@H](C)C(=O)Nc1ccc2ccccc2c1	nt	i	i	nt	0.355µM
O=C(C1CCC(Cn2c(=O)[nH]c3ccccc3c2=O)CC1)N1CCN(c2ccccc2)CC1 (stereo not given)	i	i	i	?	i
Cc1ccc(C(C[N+](=O)[O-])c2c(-c3ccccc3O)[nH][nH]c2=O)cc1 (stereo not given)	i	11µM	i	i	5µM
Cc1cc(Br)ccc1NC(=O)CNC(=O)CN(C)Cc1nc2ccccc2c(=O)[nH]1	i	i	i	i	12.6µM
C=CC[C@@H](CC(=O)N(CCO)Cc1ccccc1)C(=O)NC[C@@H](OC(=O)[C@@H](CC=C)Cc1ccc(F)cc1)c1ccccc1	i	nt	nt	?	nt
O=C(c1ccccc1)C(c1ccccc1)c1ccccc1	i	nt	nt	i	nt
